Reference: PubChem BioAssay AID489008 (National Center for Advancing Translational Sciences (NCATS), 2010)
Inconclusive results are not listed. The source made the active and inactive calls. Calls follow the shape of the dose curve; as a rule, active = well fitted inhibition curve with a large enough effect; inconclusive = small, poorly fitted or top-dose-only effect; inactive = flat fitted curve, though single readings scatter.

target: Ferritin light chain (Equus caballus) (UniProt P02791); assay: Confirmation Assay for Identification of Novel General Anesthetics; settings: apoferritin 1-aminoanthracene fluorescence displacement; also: nearly all actives have a fitted effect of over 40% in size
Sequence (P02791 2-175 limits assumed): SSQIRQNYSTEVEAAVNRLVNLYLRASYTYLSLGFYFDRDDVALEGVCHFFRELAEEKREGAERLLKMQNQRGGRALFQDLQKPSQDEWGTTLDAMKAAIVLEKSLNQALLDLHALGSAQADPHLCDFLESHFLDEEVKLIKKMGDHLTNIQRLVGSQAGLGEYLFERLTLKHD
Excerpt: Anesthetic development has remained a largely empirical process. There are growing concerns about the cognitive effects of known general anesthetics and acceleration of the onset of neurodegenerative disease. The compounds' toxicity and multiple specific binding targets in the mammalian brain [4] has made them less attractive as drug leads. In this assay, a GABAergic mimetic model system, apoferritin and a profluorescent 1-aminoanthracene ligand (1-AMA), was used to construct a competitive binding assay for identification of novel general anesthetics. The assay was validated for 1-AMA using other known anesthetics, such as isoflurane (CID:3763) and propofol (CID: 4943), [6]. This particular BioAssay is a confirmation of followup compounds from primary screen AID:485281.
[1] S.L. Bianchi, T. Tran, C. Liu, S. Lin, Y. Li, J.M. Keller, R.G. Eckenhoff, and M.F. Eckenhoff, Brain and behavior changes in 12-month-old Tg2576 and nontransgenic mice exposed to anesthetics. Neurobiol Aging 29 (2008) 1002-10.
[2] Z. Xie, Y. Dong, U. Maeda, R.D. Moir, W. Xia, D.J. Culley, G. Crosby, and R.E. Tanzi, The inhalation anesthetic isoflurane induces a vicious cycle of apoptosis and amyloid beta-protein accumulation. J Neurosci 27 (2007) 1247-54.
[3] P. Honegger, and J.M. Matthieu, Selective toxicity of the general anesthetic propofol for GABAergic neurons in rat brain cell cultures. J Neurosci Res 45 (1996) 631-6.
[4] M.F. Eckenhoff, K. Chan, and R.G. Eckenhoff, Multiple specific binding targets for inhaled anesthetics in the mammalian brain. J Pharmacol Exp Ther 300 (2002) 172-9.
[5] C.A. Butts, J. Xi, G. Brannigan, A.A. Saad, S.P. Venkatachalan, R.A. Pearce, M.L. Klein, R.G. Eckenhoff, and I.J. Dmochowski, Identification of a fluorescent general anesthetic, 1-aminoanthracene. Proc Natl Acad Sci U S A 106 (2009) 6501-6.
[6] W.A. Lea, J. Xi, A. Jadhav, L. Lu, C.P. Austin, A. Simeonov, and R.G. Eckenhoff, A high-throughput approach for identification of novel general anesthetics. PLoS One 4 (2009) e7150.
Source: NIH Chemical Genomics Center [NCGC]
Assay Submitter: Roderic Eckenhoff, University of Pennsylvania
Screening Center PI: Christopher P. Austin, NIH
Probe Development: NIH Chemical Genomics Center [NCGC]
Three uL of reagents (free 1-AMA (50% saturated solution of 1-aminoanthracene
in PBS) in columns 3, 4 as negative control and 1-AMA/apoferritin mixture (10 uM horse-spleen apoferritin in 50% saturated 1-aminoanthracene in PBS) in columns 1, 2, 5-48) was dispensed into 1536-well Greiner black assay plates. Compounds (23 nL) were transferred via Kalypsys pintool equipped with 1,536-pin array (10 nL slotted pins, V&P Scientific, San Diego, CA). Titration of the positive control, propofol, were delivered via pin transfer from separate control plates to the 2nd column of each assay plate. The starting concentration of the control, dissolved in DMSO, was at 160 mM, followed by two-fold dilution points in duplicate, for a total of 16 concentrations. The plates were incubated for 10 min at room temperature, and then read on an EnVision HTS multilabel reader (Perkin-Elmer, Waltham, MA) (end point read, 3 min/plate) using Fura2 BFP excitation filter (380 nm, bandwidth 10 nm) and fluorescein emission filter (535 nm, bandwidth 25 nm) set. A LANCE/DELFIA dichroic mirror with a cutoff wavelength at 400 nm was used to maximize signal accuracy and strength. Vehicle-only plates, with DMSO being pin-transferred to the entire column 5-48 compound area, were inserted uniformly at the beginning and the end of each library in order to monitor for and record any shifts in the background. Activity was computed as the normalized fluorescence response relative to free 1-AMA and 1-AMA/apoferritin complex values. Concentration-effect relationships were derived by using curve fitting algorithms developed in-house (http://ncgc.nih.gov/pub/openhts/). […]
Potency is read from the fitted curve at half-maximal effect.

Row | Compound | Potency
1 | CC(C(=O)c1cn(C)c2ccccc12)c1ccccc1 (configuration not stated) | 35.5 µM (active)
2 | CCN(CC)C(=O)Oc1ccc(Cl)c2ccccc12 | 31.6 µM (active)
3 | Nc1ccc(Oc2cccc(Oc3ccc(N)cc3)c2)cc1 | 31.6 µM (active)
4 | O=C(Cn1nc(-c2ccccc2)ccc1=O)N1CCC2(CC1)OCCO2 | 15.8 µM (active)
5 | O=C(COC(=O)Cc1ccccc1)NC12CC3CC(CC(C3)C1)C2 | 14.1 µM (active)
6 | O=C1C(c2ccccc2)=C(N2CC2)c2ccccc21 | 35.5 µM (active)
7 | c1ccc(C2CC3CC4(CCCC4)N2O3)cc1 (configuration not stated) | 7.94 µM (active)
